Source: PubChem (The Scripps Research Institute Molecular Screening Center)
FBW7 activator – human FBW7 E3 ligase activation, primary screen. Q969H0. AlphaScreen FBW7–phospho-cyclin E peptide binding, activator screen. normalized activity (activation), % at 26.1 µM. 650,000 compounds, 0.13% hits. AID 1259310; in the data active means normalized activity above about 1.9%;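 further: purified mutant Fbw7 with reduced substrate affinity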
MITF primary – blocks human microphthalmia-associated transcription factor | O75030 | AlphaScreen MITF homodimerization, bead proximity signal | inhibition, % at 2.6 µM | 650,000 compounds, 0.91% hits; in the data active means inhibition above about 50%;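 further: 0% = vehicle wells with protein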
Target sequence (O75030 whole entry, looked up): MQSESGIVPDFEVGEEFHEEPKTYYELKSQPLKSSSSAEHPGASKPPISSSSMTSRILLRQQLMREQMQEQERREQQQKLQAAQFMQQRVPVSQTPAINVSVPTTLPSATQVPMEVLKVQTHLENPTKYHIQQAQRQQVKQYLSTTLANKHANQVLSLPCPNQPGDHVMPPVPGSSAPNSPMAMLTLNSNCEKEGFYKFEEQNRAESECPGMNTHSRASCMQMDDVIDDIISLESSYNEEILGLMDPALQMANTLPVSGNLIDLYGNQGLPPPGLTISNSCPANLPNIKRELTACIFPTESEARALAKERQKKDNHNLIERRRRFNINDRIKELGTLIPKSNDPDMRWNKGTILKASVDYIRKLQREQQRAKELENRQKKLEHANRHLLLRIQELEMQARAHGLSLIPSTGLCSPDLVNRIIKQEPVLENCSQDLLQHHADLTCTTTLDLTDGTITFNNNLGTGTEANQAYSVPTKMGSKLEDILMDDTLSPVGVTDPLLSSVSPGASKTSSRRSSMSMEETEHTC
GPR151 activ – activators of human GPR151 | PathHunter beta-arrestin GPR151 cells, luminescence | activation, % at 11.2 µM | 650,000 compounds, 1% hits | AID 1508602; in the data active means activation above about 4.9%;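 further: 0% = median of compound wells and 100% = cells with positive control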
TEAD-YAP block – TEAD-YAP interaction inhibition; HEK-TIYL cells, TEAD-Gal4/YAP UAS-luciferase luminescence; inhibition, % at 9.12 µM; 640,000 compounds, 1.4% hits; AID 1259422; in the data active means inhibition above about 32%;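 further: 0% = median of test compound wells and 100% = reference inhibitor wells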
MITF confirm – human MITF inhibition, confirmation; shares compounds with MITF primary; AlphaScreen MITF homodimerization, biotin/His-MITF beads; inhibition, % at 2.6 µM; 4,700 compounds, 16% hits;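 active means inhibition above a cutoff derived from the DMSO control wells, cut at about 28% in these data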;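 further: 0% = MITF dimer wells with DMSO only; inhibitors lower the bead chemiluminescence by keeping MITF from dimerizing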
AS interf DR – counter-screen: compounds optically interfering with AlphaScreen; shares compounds with MITF primary; AlphaScreen optical interference counterscreen, cell-free; IC50, µM; 480 compounds, 6% hits; AID 1259373; call rule not given here
AlphaScreen intf2 – optically interferes with AlphaScreen signal; shares compounds with MITF primary; LysRS AlphaScreen counterscreen, signal interference, triplicate; inhibition, % at 2.6 µM; 4,700 compounds, 7.6% hits;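 active means inhibition above a cutoff derived from the DMSO control wells, cut at about 30% in these data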
GPR151 confirm – confirmation of human GPR151 activators | shares compounds with GPR151 activ | activation, % at 11.2 µM | GPR151 PathHunter beta-arrestin cells, luminescence, 90 min; % of EA-reagent control over plate median | 6,700 tested, under 10 active;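 active means mean percent activation across replicates above the confirmation screen cutoff of 4.91%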
GPR119 counter – GPR119 activation, counter-screen for GPR151 activators; GPR119 PathHunter beta-arrestin cells, luminescence, 90 min; 0 = compound-well median, 100 = enzyme-acceptor control; 6,700 compounds, 0.3% hits; activation, % at 11.2 µM; shares compounds with GPR151 activ;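 active means mean percent activation in the counterscreen above 29.09%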;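 further: counterscreen on off-target GPR119 to flag nonselective hits from the GPR151 activator screen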
Numbers without * were called inactive; x = no result given; ! = repeats disagree. Hits are enriched below; roughly 3.4% of the tested compounds scored in any of these assays.

SMILES | FBW7 activator | MITF primary | GPR151 activ | TEAD-YAP block | MITF confirm | AlphaScreen intf2 | others
Clc1ccc(CN2CCNCC2)cc1 | 0.1 | 14.9 | 0.0 | -10.9 | x | x
COc1ccc(CN2CCN(Cc3ccc(F)cc3)CC2)cc1 | -0.2 | 77.9* | 0.2 | -0.7 | 0.3 | 12.4
COc1cccc(CN2CCN(Cc3ccc(C)cc3)CC2)c1 | -0.1 | 77.2* | -0.5 | -12.4 | 8.2 | 1.4
Cc1ccc(-n2c(=S)[nH]c3cc(Cl)ccc3c2=O)cc1C | 0.0 | 9.2 | -1.2 | 5.5 | x | x
COc1ccc(O)c(CN2CCN(C)CC2)c1 | 0.1 | 16.2 | -2.2 | 1.9 | x | x
COC(=O)C1=C(C(=O)OC)C2c3ccccc3C=CN2C(C(=O)OC)=C1C(=O)OC (stereo not given) | 0.6 | 51.2* | 1.3 | 3.0 | 51.2* | 14.2
NC1=[N+](CC(=O)c2cccs2)Cc2ccccc21 | -0.1 | -4.8 | 0.6 | -53.8 | x | x
Cc1ccc(CN2CCN(Cc3ccc(Cl)cc3)CC2)cc1 | -0.1 | 83.5* | -0.7 | -7.4 | -5.8 | -4.6
Cc1cccc(OCC(=O)N2CCN(Cc3cccc(Br)c3)CC2)c1 | 0.0 | 61.2* | -0.6 | -0.1 | 35.0* | 15.6 | AS interf DR=>6.48
Cc1ccc(/C=C2\C(=O)NC(=S)N(c3cccc(F)c3)C2=O)o1 | 0.0 | 11.7 | 2.1 | 0.1 | x | x
COc1ccc(CCNCc2ccc(OC)c(OC)c2)cc1 | 0.0 | 51.2* | -1.2 | 5.7 | -0.8 | -6.3
Cc1ccc(CN2CCN(Cc3ccccc3C)CC2)cc1 | 0.1 | 55.8* | 0.0 | 13.8 | -11.7 | -4.8
COc1ccc(CNCCc2c(C)[nH]c3ccccc23)c(OC)c1C | -0.2 | 26.9 | 0.6 | -11.3 | x | x
COc1ccc(F)cc1C(=O)C1CCCN(Cc2cccc(C)n2)C1 (stereo not given) | -0.1 | 1.9 | 0.6 | 2.5 | x | x
O=C(NCCN1CCN(C(=O)COc2ccc(Cl)cc2Cl)CC1)c1ccsc1 | -0.1 | 1.4 | 0.1 | 15.2 | x | x
CCOC(=O)c1c(C)n(C(C)C)c2ccc(OC(=O)c3ccco3)cc12 | 0.1 | -2.0 | 0.2 | -6.1 | x | x
OCCN1CCN(Cc2ccc(Cl)cc2)CC1 | -0.1 | 67.5* | -0.1 | 3.8 | -1.4 | 4.7
CCOC(=O)C1=C(CN2CC=C(c3ccccc3)CC2)NC(=O)NC1c1ccc(C)cc1 (stereo not given) | 0.0 | 3.5 | -1.4 | 6.1 | x | x
O=[N+]([O-])c1ccc(Br)c2c1no[n+]2[O-] | -1.0 | 73.5* | -1.4 | -4.4 | 73.3* | 6.8 | AS interf DR=>7.51
COc1cc2c(C(=O)N3CCCC3)c(C)n(C)c2cc1Br | -0.1 | 1.7 | 0.7 | 9.6 | x | x
OCCN1CCN(Cc2cccc(Cl)c2)CC1 | 0.8 | 83.4* | -0.6 | 3.0 | 1.2 | 3.8
CCOC(=O)C1C2NC(=S)N(CCc3ccccc3)C1(C)Oc1ccc(Br)cc12 (stereo not given) | -0.1 | 18.4 | 2.7 | 4.6 | x | x
COC(=O)c1ccc(OC(=O)N(C)c2ccccc2)cc1 | -0.1 | -18.9 | 0.6 | -46.3 | x | x
CC(NCc1ccc(F)cc1)C(O)c1ccccc1 (stereo not given) | -0.2 | 0.8 | -0.4 | 20.1 | x | x
Cc1ccc(N2CCN(Cc3ccccc3[N+](=O)[O-])CC2)cc1 | -0.3 | 6.5 | -0.3 | -9.8 | x | x
SMILES | FBW7 activator | MITF primary | GPR151 activ | TEAD-YAP block | MITF confirm | AlphaScreen intf2 | others
O=C1NC(=O)C(=Cc2ccc(Br)s2)C(=O)N1 | -1.2 | 1.8 | 0.4 | -4.3 | x | x
COc1cccc(CN2CCN(c3ccc(C(C)=O)cc3)CC2)c1 | 0.1 | 63.9* | -0.2 | -6.4 | 8.8 | 3.2
CCOC(=O)C1C2NC(=S)N(CC)C1(C)Oc1ccc(Br)cc12 (stereo not given) | -0.2 | 53.1* | 1.1 | 14.5 | 31.2* | 24.9 | AS interf DR=>6.31
C=CCOC(=O)C1=C(C)OC(N)=C(C(=O)OCc2ccccc2)C12C(=O)Nc1ccccc12 (stereo not given) | 0.2 | 19.6 | 6.3* | 8.2 | x | x | GPR151 confirm=1.1;GPR119 counter=3.0
CCc1ccc(CN2CCN(Cc3ccccc3C)CC2)cc1 | -0.2 | 65.0* | 1.5 | 4.2 | 3.1 | 10.9
COC1=CC(=O)O[C@@H](CCc2ccc3c(c2)OCO3)C1 | 0.5 | 20.8 | 2.0 | 11.8 | x | x
O=C(CN1CC=C(c2ccccc2)CC1)Nc1ccc2[nH]c(=O)[nH]c2c1 | 0.0 | 5.5 | 2.1 | -0.5 | x | x
Cc1ccccc1CN1CCN(Cc2ccccc2Cl)CC1 | 0.1 | 11.3 | 0.4 | 11.9 | x | x
Fc1ccc(CN2CCN(Cc3ccccc3)CC2)cc1 | 0.0 | 58.8* | -0.9 | -0.5 | 10.9 | 28.4
Cc1nn(Cc2ccccc2)c(C)c1C=O | 0.1 | -1.6 | 5.1* | -9.1 | x | x | GPR151 confirm=-0.4;GPR119 counter=-0.9
COc1ccc(CN2CCN(Cc3cccc(OC)c3)CC2)cc1 | 0.0 | 63.5* | 2.2 | 2.1 | 12.2 | 12.0
Cc1ccccc1CN1CCN(Cc2ccc3c(c2)OCO3)CC1 | -0.1 | 57.6* | 0.0 | 11.9 | 2.1 | 3.8
CCP(=O)(CC)Nc1cccc(C(F)(F)F)c1 | 0.4 | 7.8 | 1.3 | 7.7 | x | x
CCC(C)N1CCN(C(=O)COc2ccc(C)cc2)CC1 (stereo not given) | 0.1 | 54.3* | -1.2 | 7.6 | 10.0 | 15.7
O=C(CN1C(=O)C2C3C=CC(C3)C2C1=O)N1CC2CC(C1)c1cccc(=O)n1C2 (stereo not given) | -0.1 | -12.1 | 0.8 | 3.1 | x | x
CCc1ccc(N2C(=O)CC(=O)NC2=O)cc1 | 0.4 | 69.3* | -1.4 | 0.8 | 7.5 | 15.1
O=C1NC(=O)N(Cc2ccco2)C(=O)/C1=C\c1ccc(-c2ccc(Cl)c(C(=O)O)c2)o1 | -0.6 | 20.9 | 0.0 | 1.3 | x | x
CCOC(=O)C1C2NC(=S)N(c3cccc(C)c3)C1(C)Oc1ccc(OC)cc12 (stereo not given) | -0.8 | 58.7* | -0.4 | 4.1 | 49.6* | 35.0*
CCOC(=O)c1ccc(NC(=O)CCc2nc(C3=CCN(C)CC3)no2)cc1 | 3.4* | 61.6* | 1.2 | 12.1 | 69.3* | 38.4*
COc1ccccc1-n1c(/C=C/c2cccnc2)nc2ccccc2c1=O | -0.1 | 10.6 | -0.8 | 9.9 | x | x
COc1ccc(CCNCc2ccc(OC)cc2)cc1 | 0.1 | 21.1 | -0.6 | 8.1 | x | x
COc1ccc(CN2CCN(Cc3ccccc3C)CC2)cc1 | -0.1 | 74.9* | 0.8 | -6.6 | -2.6 | 10.1
Brc1ccccc1CN1CCN(Cc2ccc3c(c2)OCO3)CC1 | -0.2 | 60.2* | -0.6 | 4.0 | 4.1 | 9.9
Cc1ccc(C)c(CN2CCN(C)CC2)c1 | 0.5 | 62.3* | 0.5 | 3.7 | 2.2 | 3.8
